Source: PubChem
A selection: hits, their analogues and other compounds. The true share with any hit is near 0.84%.
PPARg SRC-3 ag – promotes SRC-3 coactivator recruitment by human PPARgamma; P37231; biochemical PPARgamma/SRC-3 coactivator recruitment assay; activation, % at 8 µM; actives 0.26% (n = 200,000); in the data active = activation above about 23%;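 note: 0% = DMSO and 100% = reference agonist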
Target sequence (P37231 whole entry, looked up): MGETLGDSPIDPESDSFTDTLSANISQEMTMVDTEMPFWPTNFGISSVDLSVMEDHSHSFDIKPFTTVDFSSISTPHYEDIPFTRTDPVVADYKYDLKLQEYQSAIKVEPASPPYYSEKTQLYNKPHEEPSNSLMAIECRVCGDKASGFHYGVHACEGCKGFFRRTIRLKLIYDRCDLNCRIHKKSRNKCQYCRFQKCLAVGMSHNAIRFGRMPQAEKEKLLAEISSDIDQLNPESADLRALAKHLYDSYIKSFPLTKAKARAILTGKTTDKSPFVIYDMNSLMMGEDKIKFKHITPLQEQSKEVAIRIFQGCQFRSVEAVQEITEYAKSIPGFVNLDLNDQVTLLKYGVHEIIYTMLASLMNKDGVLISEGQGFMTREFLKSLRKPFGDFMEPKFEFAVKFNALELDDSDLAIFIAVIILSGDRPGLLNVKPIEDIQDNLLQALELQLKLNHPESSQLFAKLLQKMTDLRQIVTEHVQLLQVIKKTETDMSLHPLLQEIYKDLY
SRC1 TRFRET art – counter-screen for PPARgamma SRC-1 recruitment agonists: TR-FRET artefact; TR-FRET detection artefact counter-screen, emission ratio; active compounds read high; TR-FRET ratio at 8 µM; actives 0.34% (n = 99,000); in the data active = TR-FRET ratio above about 2300
PPARg SRC1 recr – PPARgamma-driven SRC-1 recruitment agonism; P37231; PPARgamma-SRC-1 coactivator recruitment biochemical assay; activation, % at 8 µM; actives 0.41% (n = 200,000); in the data active = activation above about 19%;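 note: 0% = DMSO and 100% = reference agonist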
PPARg SRC2 recr – agonists of SRC-2 recruitment by human PPARgamma; activation, % at 8 µM; P37231; PPARgamma LBD-SRC-2 recruitment, biochemical; AID 1032; actives 0.34% (n = 200,000);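 note: 0% = vehicle and 100% = reference agonist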
SRC3 TRFRET art – TR-FRET artefact, counter-screen to PPARgamma/SRC-3 agonist assay; PPARgamma/SRC-3 format; active compounds read high; TR-FRET ratio at 8 µM; actives 0.39% (n = 99,000); in the data active = TR-FRET ratio above about 2000
SRC2 TRFRET art – counter-screen for PPARgamma SRC-2 recruitment agonists: TR-FRET artefact; AID 1049; TR-FRET ratio at 8 µM; active compounds read high; actives 0.4% (n = 200,000); in the data active = TR-FRET ratio above about 2000
PPARg SRC2 ag – confirmation of agonists of SRC-2 recruitment by human PPARgamma. shares compounds with PPARg SRC-3 ag. biochemical SRC-2 recruitment by PPARgamma. activation, % at 8 µM. actives 52% (n = 790). AID 1297;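 note: 0% = vehicle alone and 100% = reference agonist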
PPARg SRC1 ag – confirmation of agonists of SRC-1 recruitment by human PPARgamma; PPARgamma–SRC-1 coactivator recruitment biochemical assay; AID 1300; shares compounds with PPARg SRC-3 ag; activation, % at 8 µM; actives 43% (n = 790); in the data active = activation above about 20%;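 note: 0% = vehicle wells and 100% = reference agonist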
PPARg SRC3 ag – human PPARgamma SRC-3 recruitment agonism, confirmation; biochemical PPARgamma-SRC-3 coactivator recruitment, agonist mode; shares compounds with PPARg SRC-3 ag; actives 29% (n = 790); activation, % at 8 µM; AID 1301; in the data active = activation above about 24%;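 note: 0% = vehicle wells and 100% = reference agonist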
* hit, by the source's call; nt = not tested or not shown. Cut-off read from the data, not from the text of the source, unless noted: active = activation above about 22%; inactive = the rest.

SMILES	PPARg SRC-3 ag	SRC1 TRFRET art	PPARg SRC1 recr	PPARg SRC2 recr	SRC3 TRFRET art	SRC2 TRFRET art	PPARg SRC2 ag	PPARg SRC1 ag	PPARg SRC3 ag
CCN(CC)S(=O)(=O)c1ccc(C2CNC(=O)C2)cc1 (stereo not drawn)	8.6	nt	6.1	8.9	nt	1517	nt	nt	nt
O=C(Nc1ccc(Cl)cc1)Nc1ccc(S(=O)(=O)Nc2ncccn2)cc1	3.5	1792	3.7	6.6	1543	1569	nt	nt	nt
COc1ccc(NC(=O)c2oc3cc(C)c(C)cc3c2C)c(OC)c1	3.2	nt	-5.5	-8.8	nt	1355	nt	nt	nt
COc1ccccc1CNC(=O)CCCOc1cc(=O)n(C)c2ccccc12	9.4	nt	2.1	8.2	nt	1525	nt	nt	nt
CCN(CC)Cc1c(O)ccc2c(=O)c(Oc3ccccc3OC)coc12	-10.1	nt	2.1	0.1	nt	1504	nt	nt	nt
CC(C)C[C@H](NC(=O)OC(C)(C)C)c1nnc(SCc2cccc(F)c2)o1	6.3	nt	14.7	0.4	nt	1571	nt	nt	nt
CN(CC1CCCO1)S(=O)(=O)c1ccc(C(=O)Nc2ccc3c(c2)OCO3)cc1 (stereo not drawn)	3.2	1902	4.0	11.3	1432	1460	nt	nt	nt
CCCCOc1ccc(S(=O)(=O)Nc2cc(OC)ccc2OC)cc1	-3.2	nt	-7.2	1.3	nt	1503	nt	nt	nt
Cc1cccc(S(=O)(=O)C(C#N)c2nc3ccccc3nc2N2CCCC2)c1 (stereo not drawn)	14.3	nt	19.0*	11.4	nt	1588	7.9	11.2	6.1
Cc1cc(C(=O)COC(=O)CNS(=O)(=O)c2ccc3ccccc3c2)c(C)n1-c1ccccc1	2.4	1884	3.1	6.0	1624	1766	nt	nt	nt
COC1Cc2ccccc2N(C(=O)N2CCN(CCO)CC2)c2ccccc21 (stereo not drawn)	0.9	nt	19.0*	9.1	nt	1731	1.1	-1.4	-0.2
CCCCCCN1C=CC(=C/C=C(\C#N)C(=O)OCC)C=C1	14.6	nt	20.7*	20.0	nt	1710	6.7	4.0	3.8
OC(COc1ccccc1)CSc1ncn[nH]1 (stereo not drawn)	-5.2	nt	-2.5	-8.7	nt	1484	nt	nt	nt
COc1ccc(-c2csc(NNC3=NCCCCC3)n2)cc1	5.5	1628	2.6	6.6	1498	1429	nt	nt	nt
CN(C)c1ccc(/C=C/c2cc[n+](C)cc2)cc1	7.5	nt	9.4	3.9	nt	1364	nt	nt	nt
O=C(O)CCc1ccc(-c2ccc(Br)cc2)o1	62.0*	nt	28.2*	41.7*	nt	2456*	26.2*	16.4	19.9
Cc1cc(=O)[nH]c(SCC(=O)Nc2ccc(S(=O)(=O)N3CCCCC3)cc2)n1	-12.5	nt	-2.7	6.2	nt	1360	nt	nt	nt
CCN(Cc1ccccc1)C(c1ccc(Cl)cc1)c1nnnn1C(C)(C)C (stereo not drawn)	2.8	nt	-1.5	4.7	nt	1685	nt	nt	nt
CC(C(=O)Nc1cc(C(F)(F)F)ccc1N1CCOCC1)N1C(=O)C2CC=CCC2C1=O (stereo not drawn)	-6.5	nt	5.4	11.7	nt	1500	nt	nt	nt
COC(=O)c1[nH]c2ccc(Br)cc2c1NC(=O)CN1CCCc2ccccc21	50.3*	nt	31.5*	42.5*	nt	2282*	15.7	9.9	7.1
Cc1ccc(C(=O)Nc2ccc(Oc3ccc(C(=O)O)c(C(=O)O)c3)cc2)cc1C	1.0	nt	5.6	22.5*	nt	1940	nt	nt	nt
O=c1cnnc(SCc2ccc([N+](=O)[O-])cc2)[nH]1	73.1*	1538	78.6*	45.4*	1609	1688	nt	nt	nt
Cn1c(-c2sc3cc(C(F)(F)F)cnc3c2-c2cccs2)n[nH]c1=S	22.4	2475*	17.3	29.9*	2332*	2200*	46.1*	41.5*	29.4*
CCOC(=O)C1CCCN(CC(=O)Nc2c(C(=O)OC)[nH]c3ccc(Br)cc23)C1 (stereo not drawn)	42.5*	nt	25.9*	40.3*	nt	2688*	34.5*	23.0*	24.4*
O=C(Nn1c(O)c(C=C2N=c3ccccc3=N2)sc1=S)c1cccc(Cl)c1	27.4*	nt	15.0	15.4	nt	1764	23.0*	15.4	10.4
O=C(CS(=O)(=O)c1cn(Cc2ccccc2Cl)c2ccccc12)N1CCOCC1	2.4	nt	-4.0	-7.1	nt	1406	nt	nt	nt
O=C(CSc1c2c(nc3cc(Cl)ccc13)CCCC2)NCCCN1CCOCC1	12.3	2212	24.6*	26.0*	2060*	1791	21.8	17.8	14.0
